Screening data: PubChem, National Center for Advancing Translational Sciences (NCATS)
ALDH1A1 inh: blocks purified human ALDH1A1 activity; P00352; Purified ALDH1A1, NADH fluorescence, propionaldehyde substrate; Potency, µM (titrated, usually from 75.3 µM), inactives show top-dose activity, negative = inhibition, actives largely listed as inhibitors; 220,000 tested, 7.3% active; AID 1030; active means well fitted inhibition curve with a large enough effect, not every such curve was filed as active; inconclusive means small, poorly fitted or top-dose-only effect, or another doubt; inactive means no such curve, though single readings can be large or run the other way;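 further: potency means the concentration at half of the fitted maximal effect; plate controls were no enzyme wells and a reference inhibitor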
IMPase inh: membrane-permeable compound that blocks inositol monophosphatase; P97697; CHO-M1 cells, IP1 accumulation, HTRF TR-FRET ratio; inhibition (IP1 accumulation), % at 46.1 µM; 120,000 tested, under 10 active; active means well fitted curve in the direction sought with a large enough effect in the signal ratio, not every such curve was filed as active; inconclusive means small, poorly fitted or top-dose-only effect, or a change in a side signal; inactive means no such curve, though single readings can be large or run the other way; the % refers to the signal ratio;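 further: cells stimulated with carbachol in lithium chloride buffer; plate controls were DMSO basal wells for no effect and reference inhibitor wells for full effect; higher means more IMPase inhibition seen as more IP1 and lower FRET ratio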
Target sequence (P97697 whole entry, looked up): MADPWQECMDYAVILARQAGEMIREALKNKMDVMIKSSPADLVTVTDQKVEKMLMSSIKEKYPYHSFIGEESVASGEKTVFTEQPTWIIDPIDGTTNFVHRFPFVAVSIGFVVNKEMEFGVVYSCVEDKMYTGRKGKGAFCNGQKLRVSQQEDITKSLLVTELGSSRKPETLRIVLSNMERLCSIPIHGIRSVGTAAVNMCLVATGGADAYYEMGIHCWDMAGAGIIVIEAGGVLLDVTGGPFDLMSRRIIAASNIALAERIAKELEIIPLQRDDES
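In this qHTS, compounds (final up to 46 uM) act on CHO-M1 cells that are then activated through the M1 receptor with carbachol, in pH 7.4 buffer containing 50 mM LiCl, for 30 min. IP1 accumulation is quantified by the IP-One immunoassay.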
12-hLO inh: blocks human 12-lipoxygenase activity; Potency, µM (top dose mostly 57.1 µM), inactives show top-dose activity change, negative = inhibition, hits mostly inhibitors; 150,000 tested, 0.12% active; P18054; purified 12-hLO, xylenol orange hydroperoxide absorbance; further: potency means the concentration at half of the fitted maximal effect; nearly all actives have a fitted effect of over 55% in size
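150 nM 12hLO, 25 mM Hepes pH 7.0 + 0.01% Triton X-100; cpd preinc 15 min RT; 40 uM arachidonic acid, 30 min RT; Fe-XO 30 min; A573/A405 ratio as read-out.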
NPSR antag: neuropeptide S receptor (human) antagonism, cAMP | CHO-NPSR cells, cAMP TR-FRET, antagonist mode | Potency, µM (doses to about 38.3 µM), for inactives: top-dose activity change, negative = inhibition, hits mostly inhibitors | 220,000 tested, 1% active | AID 1461; further: potency means the concentration at half of the fitted maximal effect; nearly all actives have a fitted effect of over 50% in size
IMPase Li cell: cell-permeable IMPase inhibitors with lithium potentiation; Potency, µM (doses to about 59.4 µM), inactives show top-dose activity, negative = IMPase inhibition, usual class: inhibitors; 210,000 tested, 0.35% active; CHO-M1 cells, IP1 TR-FRET (IP-One), carbachol + lithium;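 further: IP1 builds up when IMPase is blocked and the TR-FRET signal falls; potency means the concentration at half of the fitted maximal effect; plate controls were basal vehicle for no effect and high inhibitor control for full effect; nearly all actives have a fitted effect of over 50% in size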
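CHO cells stably expressing M1 receptor (2000/well, cultured 16–30 h) treated 30 min at 37C with compound plus low lithium. Cytosolic IP1 by TR-FRET (665/620 ratio and 620 channel) after 10 min lysis; AC50 by Hill fit.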
HPGD block: blocks human HPGD enzyme activity. P15428. purified HPGD, NADH fluorescence kinetic, PGE2 substrate. Potency, µM, inactives show at the highest dose activity change, negative = inhibition, actives largely listed as inhibitors. 150,000 tested, 4.3% active; active means well fitted inhibition curve with a large enough effect, not every such curve was filed as active; inconclusive means small, poorly fitted or top-dose-only effect, or another doubt; inactive means no such curve, though single readings can be large or run the other way; further: potency means the concentration at half of the fitted maximal effect
Target sequence (P15428 whole entry, looked up): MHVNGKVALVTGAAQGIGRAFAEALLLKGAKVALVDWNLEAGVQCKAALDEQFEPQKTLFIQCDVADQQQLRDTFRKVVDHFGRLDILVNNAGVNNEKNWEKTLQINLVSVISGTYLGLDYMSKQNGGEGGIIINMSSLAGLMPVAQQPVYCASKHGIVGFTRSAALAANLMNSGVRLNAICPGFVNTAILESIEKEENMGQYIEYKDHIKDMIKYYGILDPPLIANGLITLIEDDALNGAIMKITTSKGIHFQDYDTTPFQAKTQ
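NADH formation kinetics: reaction with 30 uM PGE2 and 1 mM NAD+ (final), 20 nM enzyme, Tris-HCl pH 8 with Tween 20, after 15 min compound preincubation at room temperature. Fluorescence change, last versus first of five reads.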
* hit, by the source's call; ? = inconclusive; · = not tested or not shown; [ ] = remark or other dose. Most compounds without a hit are left out; they make up all but 8.9% or so of the library. Unless noted, the call rests on the fitted dose curve; in most records, active means well fitted curve in the direction sought with a large enough effect; inconclusive means small, poorly fitted or top-dose-only effect, or another doubt; inactive means no such curve, though single readings can be large; an effect the other way counts as inactive or inconclusive. Unless noted, on the % scale 0 is the no-effect control and ±100 the full control effect.

SMILES	ALDH1A1 inh	IMPase inh	12-hLO inh	NPSR antag	IMPase Li cell	HPGD block
CC(C)c1ccc(N(C(=O)c2csnn2)C(C(=O)NC(C)(C)C)c2cccnc2)cc1 (configuration not stated)	0.71µM*	·	·	-15%	10%	·
Cc1onc(-c2ccccc2Cl)c1C(=O)Nc1ccc(-n2nncc2C(C)(C)C)cc1	?	4	-3%	-22%[46.1 µM]	-2%	-2%
O=C(c1ccccc1)c1ccc2c(c1)OCCOCCOCCOCCO2	·	·	·	16%	·	·
NC1=NCCCC1	9%	2	-2%	·	9%	-5%
CC(C)(C)c1nc(SCC(=O)NCc2ccco2)c2ccccc2n1	?	-21	-2%	-22%[46.1 µM]	-8%[38.3 µM]	-18%
O=C(CCc1n[nH]c(=O)[nH]c1=O)N1CCCCC1	4.5µM*	-8	1%	6%[46.1 µM]	1%[38.3 µM]	-19%
CCN(CC)CCCNC(=O)c1cc(Sc2nnc(C)s2)nc2ccccc12	2%	·	4%	4%	2%	28µM*
O=C(COc1cccc2ccccc12)N/N=C/c1ccc(Sc2nc3ccccc3s2)o1	?	2	7%	-28%[46.1 µM]	21%[38.3 µM]	28µM*
O=C(CCOc1ccccc1)OCC(=O)c1cc2ccccc2o1	-7%	-8	-16%	2%[46.1 µM]	5%[38.3 µM]	32µM*
CCc1cc2cc3c(cc2nc1SCC(=O)Nc1nnc(C)s1)OCCO3	7%	19[1.84 µM]	9%	-7%[46.1 µM]	13µM*	-17%
CCN(CC)S(=O)(=O)c1ccc(N2CCCC2)c(NS(=O)(=O)c2ccc([N+](=O)[O-])cc2)c1	2µM*	-10	-1%	-9%[46.1 µM]	·	·
Cc1noc(/C=C/Nc2ccc(F)cc2F)c1[N+](=O)[O-]	1.3µM*	·	·	-36%	4%	·
O=C(COc1ccccc1)NCc1ccccc1	-12%	9	1%	-8%[46.1 µM]	24%[38.3 µM]	28µM*
Cc1ccc(-c2cc(C(=O)N3CCN(C(=O)c4ccco4)CC3)no2)cc1	-2%	10	-6%	6%[46.1 µM]	20%[38.3 µM]	-8%
Cc1oc(=O)c(NC(=O)c2ccccc2)cc1C(=O)c1ccccc1	18µM*	7	-7%	?	9%[38.3 µM]	-15%
O=c1c2c3c(sc2nc2n1CCCCC2)CCCC3	35µM*	8	-13%	-10%[46.1 µM]	-2%[38.3 µM]	?
COc1cc2c(cc1OC)C(C(=O)N(C)Cc1ccccc1)C(c1cccnc1)N(C)C2=O (configuration not stated)	-2%	·	·	-3%	1%	·
COCCNC(=O)/C(C#N)=C/c1cc(C)n(-c2ccc(C)cc2)c1C	5.6µM*	·	·	43%	17%	·
O=C1[C@@H]2C(c3cccnc3)=NO[C@@H]2C(=O)N1c1ccc2ccccc2c1	1.6µM*	·	·	-30%	·	·
Cn1c(C(=O)N2CCCC(C(=O)NCCCSC3CCCCC3)C2)cc2sccc21 (configuration not stated)	1.3µM*	0	?	?	-1%[38.3 µM]	-5%
c1cncc(-c2nc(N3CCCCCC3)c3ccccc3n2)c1	1.4µM*	1	-12%	?	-4%[38.3 µM]	-20%
CCOC(=O)c1ccc(NS(=O)(=O)c2cc(-c3nnnn3C(C)C)ccc2OC)cc1	2.8µM*	?	0%	-9%[46.1 µM]	-12%[38.3 µM]	-22%
COc1cc(S(=O)(=O)NCc2ccccc2)ccc1Br	4%	·	3%	-4%	11%	-15%
N#C/C(=N\Nc1cccc2ccccc12)c1nnc2n1CCCCC2	22%	-4	1%	-31%	-4%	18µM*
CCCCCn1c(CN2CCN(C(=O)OCC)CC2)nc2c1c(=O)[nH]c(=O)n2C	11µM*	13	-2%	-8%[46.1 µM]	0%	0%
SMILES	ALDH1A1 inh	IMPase inh	12-hLO inh	NPSR antag	IMPase Li cell	HPGD block
COc1cc(NS(=O)(=O)c2ccc(NC(=S)NC(=O)c3ccco3)cc2)nc(OC)n1	·	·	·	-19%	·	·
CS(=O)(=O)Nc1cccc(-c2cc(NCc3cccs3)ncn2)c1	?	·	·	·	4%	·
COc1ccc(N=C2NC(=O)/C(=C\C=C\c3ccco3)S2)cc1	11µM*	·	·	-37%	-4%	·
O=C(NNC(=O)c1cccc(Br)c1)Nc1ccc(Cl)cc1	2%	·	·	13%	3%	·
COc1ccc(N(C)S(=O)(=O)c2cccc(C(=O)Nc3ccc(OC)nc3)c2)cc1	6%	·	-6%	10%	1%	-13%
COc1cc(/C=C/C(=O)N2CCCN(C(=O)/C=C/c3cc(OC)c(OC)c(OC)c3)CC2)cc(OC)c1OC	-11%	·	·	11%	8%	·
Cn1c(SCn2nnc3ccccc3c2=O)nc2ccccc2c1=O	?	·	·	3%	8%	·
CCOC(=O)c1cc(-c2nnc(SCC(=O)Nc3ccc(F)cc3)o2)c(C)nc1C	10µM*	12	5%	?	-7%[38.3 µM]	14µM*
O=C(C[N+]1(CC#Cc2ccccc2)CCCCC1)c1ccc(Cl)cc1	22µM*	·	·	-29%	15%	·
CCN(CC)CCN1C(=O)C(O)=C(C(=O)c2cc3ccccc3o2)C1c1cccnc1 (configuration not stated)	-8%	?	-1%	?	10µM*	-7%
Cc1ccc(OCC(=O)NCc2ccco2)cc1C	?	-3	-9%	?	10%[38.3 µM]	20µM*
COc1ccc(Cl)cc1C(=O)CSc1nnnn1C1CCCC1	2µM*	4	-10%	-19%[46.1 µM]	·	·
CCCc1ccc(/C=C2\C(=O)c3ccccc3C(O)=C2C(=O)OCC)cc1	?	9	-22%	?	34%[38.3 µM]	4.5µM*
CC(=O)N1c2ccccc2C(=O)C1N1CCCCC1 (configuration not stated)	28µM*	-1	-2%	-6%[46.1 µM]	0%[38.3 µM]	-17%
COc1cc(NC(=S)Nc2ncccc2C)cc(OC)c1OC	18µM*	·	·	-18%	4%	·
CC(=O)N(CN1C(=O)CCC1=O)c1ccc(Cl)c(Cl)c1	5%	·	·	9%	-3%	·
CCOC(=O)c1cc(-c2ccccc2)nn1-c1ccccn1	13µM*	13	3%	-18%[46.1 µM]	55%[38.3 µM]	-20%
CCC1C(=O)NCCN1Cc1nc(-c2ccc(C)s2)oc1C (configuration not stated)	?	·	·	-7%	8%	·
O=C1SC(SCc2ccccc2)=N/C1=C\c1ccco1	-8%	?	?	-9%[46.1 µM]	6%[38.3 µM]	-6%
Cc1ccc2oc(=O)c3cc(C(=O)NCc4ccco4)sc3c2c1	?	6	5%	2%[46.1 µM]	-12%[38.3 µM]	-30%
O=C(CN1CCN(c2ccc(F)cc2)CC1)c1cccs1	7.1µM*	·	·	-7%	1%	·
